Source: PubChem BioAssay
HEK293 tox: kills HEK 293 cells; Potency, µM (titrated, usually from 115 µM), most hits filed as inhibitors; HEK 293 viability, ATP luminescence (CellTiter-Glo), 48-72 h; actives 6.6% (n = 94,000); further: nearly all actives have a fitted effect of over 60% in size
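250 HEK 293 cells/well; compound by pintool; incubated 48 or 72 hr at 37 degree Celsius; CellTiter-Glo added, 10 min RT, luminescence imaged.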
NPR1 antag: antagonists of human natriuretic peptide receptor Npr1. P16066. actives 1.6% (n = 76,000). HEK293 hNpr1 GloSensor cGMP, ANP-stimulated luminescence. Potency, µM (titrated, usually from 46.3 µM), hits mostly inhibitors; calls by dose curve; further: nearly all actives have a fitted effect of over 60% in size
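Compound pre-incubated 30 min at room temperature on GloSensor-loaded HEK293 cells stably carrying hNpr1 and the pGS-40F cGMP biosensor. Stimulation uses hNppA at 0.1 nM final; luminescence is taken at baseline and 20 min post-agonist.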
GPT2 inhibitor: blocks human glutamate pyruvate transaminase 2. actives 0.25% (n = 100,000). Recombinant GPT2, coupled pyruvate oxidase/HRP Amplex Red fluorescence. Q8TD30. Potency, µM (top dose mostly 57.7 µM), most hits filed as inhibitors; further: nearly all actives have a fitted effect of over 60% in size
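Recombinant GPT2 (10ng/uL) with 250uM a-KG and 2mM L-alanine, 30 min at room temperature, in HEPES pH 7.5 buffer. Pyruvate detected by pyruvate oxidase/HRP/Amplex Red fluorescence after 30 min in the dark; AOA (50uM) as positive control.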
3T3 cytotox: NIH 3T3 cell cytotoxicity. NIH 3T3 viability, CellTiter-Glo ATP luminescence, 48-72 h. Potency, µM (doses to about 96.7 µM), hits mostly inhibitors. actives 4.3% (n = 94,000). AID 1345082; further: nearly all actives have a fitted effect of over 55% in size
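Cytotoxicity was measured by CellTiter-Glo ATP luminescence after 48 or 72 h compound exposure at 37 °C. Mouse NIH 3T3 fibroblasts were seeded at 400 cells/well and dosed by 23 nL pin transfer.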
Luciferase inh: blocks purified firefly luciferase enzyme activity; actives 2.5% (n = 76,000); P08659; purified P. pyralis luciferase, luminescence, biochemical; Potency, µM (top dose mostly 115 µM), actives largely listed as inhibitors; further: nearly all actives have a fitted effect of over 65% in size
Target sequence (P08659 whole entry, looked up): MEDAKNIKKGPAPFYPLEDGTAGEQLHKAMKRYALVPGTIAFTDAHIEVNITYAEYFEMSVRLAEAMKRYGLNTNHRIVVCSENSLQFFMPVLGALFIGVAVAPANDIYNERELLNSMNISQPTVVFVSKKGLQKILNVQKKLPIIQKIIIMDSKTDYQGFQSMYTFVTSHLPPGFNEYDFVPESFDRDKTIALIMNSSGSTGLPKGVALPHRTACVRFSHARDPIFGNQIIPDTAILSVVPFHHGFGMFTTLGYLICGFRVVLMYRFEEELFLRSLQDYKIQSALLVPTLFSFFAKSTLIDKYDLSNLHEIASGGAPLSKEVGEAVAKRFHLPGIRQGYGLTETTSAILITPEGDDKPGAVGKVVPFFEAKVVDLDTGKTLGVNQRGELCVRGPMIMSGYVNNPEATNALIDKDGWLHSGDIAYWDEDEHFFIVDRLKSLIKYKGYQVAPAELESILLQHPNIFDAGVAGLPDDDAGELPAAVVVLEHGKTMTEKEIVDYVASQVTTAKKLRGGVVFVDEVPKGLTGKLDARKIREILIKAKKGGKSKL
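Luminescence read by CCD imaging after purified firefly luciferase (10nM final) was added to substrate buffer holding 10uM D-luciferin and 10uM ATP, pH 7.5, pre-dosed with compound.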
NPR1 antag cnf: hNpr1 antagonism, confirmation assay | shares compounds with NPR1 antag | HEK293 hNpr1 cGMP GloSensor luminescence, ANP-stimulated | Potency, µM (highest dose often 57.6 µM), actives largely listed as inhibitors | actives 76% (n = 1,400); calls by dose curve; further: nearly all actives have a fitted effect of over 70% in size
NPR2 antag: antagonizes human Npr2, subtype selectivity check; actives 67% (n = 1,400); Potency, µM (titrated, usually from 57.6 µM), most hits filed as inhibitors; HEK293 hNpr2 GloSensor cGMP luminescence, CNP-stimulated; AID 1347046; shares compounds with NPR1 antag; calls by dose curve; further: nearly all actives have a fitted effect of over 70% in size
FLuc counter: counter-screen for Npr1 antagonists: firefly luciferase inhibitors; actives 0.7% (n = 1,400); purified FLuc enzyme, luminescence, Km substrate; AID 1347047; shares compounds with NPR1 antag; Potency, µM (top dose mostly 57.6 µM), usual class: inhibitors
GloSensor ctrl: reduces cGMP signal in GloSensor control cells; shares compounds with NPR1 antag; HEK293 GloSensor cGMP, SNP-stimulated, luminescence; Potency, µM (doses to about 57.6 µM), hits mostly inhibitors; actives 69% (n = 1,400); AID 1347051; calls by dose curve; further: nearly all actives have a fitted effect of over 70% in size
Large screens that a line does not name were inactive (follow-up assays come after a bar, where shown). Most compounds without a hit are left out; they make up all but 10% or so of the library. Unless noted, the call rests on the fitted dose curve; in most records, active means well fitted curve in the direction sought with a large enough effect; inconclusive means small, poorly fitted or top-dose-only effect, or another doubt; inactive means no such curve, though single readings can be large; an effect the other way counts as inactive or inconclusive.

CCOc1ccccc1C(=O)NC1CCN(c2cc(C(F)(F)F)nc(C)n2)CC1	HEK293 tox inconclusive, NPR1 antag inconclusive, 3T3 cytotox inconclusive | NPR1 antag cnf 24µM | NPR2 antag inconclusive | FLuc counter inactive | GloSensor ctrl 24µM
O=C(c1ccccc1Cl)N1CCC(C(=O)N2CCC(c3nc4ccncc4[nH]3)C2)CC1 (stereo not given)	none (no result: NPR1 antag, Luciferase inh)
COc1ccc(CCNC(=O)CC(c2cccc(F)c2)c2cn(C)c3ccccc23)cc1OC (stereo not given)	HEK293 tox 20µM, NPR1 antag 17.8µM, 3T3 cytotox 22.4µM | NPR1 antag cnf 24.3µM | NPR2 antag 27.3µM | FLuc counter inactive | GloSensor ctrl 27.3µM
CN(Cc1cccn1C)C(=O)c1ccc(C(F)(F)F)cc1	none
O=C1CCN(C(=O)C2CC=CC2)CCCC(c2nc(-c3cccnc3)no2)CCN1 (stereo not given)	none
C[C@H]1[C@@H]2[C@@H](O)C([C@H](C)C(=O)N(C)CCC#N)CC[C@@]2(C)CC[C@@H]1NC(=O)c1ccncc1 (stereo not given in full)	3T3 cytotox inconclusive
O=C(NCc1cccs1)c1csc(N2CCN(c3ccccc3F)CC2)n1	HEK293 tox inconclusive, 3T3 cytotox inconclusive | NPR1 antag cnf inconclusive | NPR2 antag inconclusive | FLuc counter inactive | GloSensor ctrl inconclusive
O=C(c1ccccc1F)N1CCCC2(CC(c3cccc(C(F)(F)F)c3)=NO2)C1 (stereo not given)	HEK293 tox inconclusive, 3T3 cytotox inconclusive
O=C1CC2(CCN(Cc3ccccc3)CC2)Oc2ccccc21	HEK293 tox inconclusive, 3T3 cytotox inconclusive, Luciferase inh inconclusive
CCOC(=O)[C@H]1[C@@H](O)C(=O)N(Cc2ccccc2)C12CCN(C(=O)C1CCCCC1)CC2	3T3 cytotox inconclusive (no result: NPR1 antag, GPT2 inhibitor, Luciferase inh)
COc1ccc(CNC[C@H]2Cn3c(-c4ccc(Cl)cc4)cnc3CO2)cc1	HEK293 tox 56µM, NPR1 antag 25µM, 3T3 cytotox 32µM | NPR1 antag cnf 31µM | NPR2 antag 35µM | FLuc counter inactive | GloSensor ctrl inconclusive
N#Cc1ccc(CN2CCc3nc(C(=O)Nc4cccc(C(F)(F)F)c4)oc3CC2)cc1	HEK293 tox inconclusive, NPR1 antag 14.1µM, 3T3 cytotox inconclusive | NPR1 antag cnf 17.2µM | NPR2 antag 19.3µM | FLuc counter inactive | GloSensor ctrl 10.9µM
O=C(Nc1ccc(Cl)cc1)c1nc2c(o1)CCN(Cc1cc(F)ccc1F)CC2	HEK293 tox inconclusive, NPR1 antag 12.6µM, 3T3 cytotox inconclusive | NPR1 antag cnf 15.7µM | NPR2 antag 12.5µM | FLuc counter inactive | GloSensor ctrl 9.94µM
O=C(COc1ccccc1)N[C@@H]1C[C@H](Cn2cc(C3CC3)nn2)[C@@H](O)[C@H]1O	none
O=C1COc2ccc(-c3ccsc3)nc2CN1Cc1ccc(C(F)(F)F)cc1	HEK293 tox inconclusive, 3T3 cytotox inconclusive
CC(C)Cc1cn(CC2CCCN(C(=O)c3n[nH]c4c3CCCC4)C2)nn1 (stereo not given)	HEK293 tox inconclusive, NPR1 antag 14µM, 3T3 cytotox inconclusive | NPR1 antag cnf 19µM | NPR2 antag 17µM | FLuc counter inconclusive | GloSensor ctrl 15µM
CC(C)CN1C(=O)c2cccn2CC1CNC(=O)c1n[nH]c(=O)c2ccccc12 (stereo not given)	none
CN(C)C(=O)c1ccc2oc(-c3ccncc3Cl)nc2c1	none (no result: NPR1 antag, Luciferase inh)
